# Screens: PubChem BioAssay, National Center for Advancing Translational Sciences (NCATS)
# GLP1R cytotox: qHTS of GLP-1 Receptor Inverse Agonists: Cytotox Screen; AID 624418, 2012; actives 0.13% (n = 410,000); Potency, µM (highest dose often 38.3 µM), inactives show at the highest dose activity change, negative = inhibition, hits mostly inhibitors; HEK293 cAMP-luciferase reporter cells, luminescence, 24 h;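 further: loss of luciferase light is scored as toxicity; on the % scale 0 is the no-effect control and ±100 the full control effect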
#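 Quantitative HTS format, 1536 wells, 200 cells/uL seeded. Compounds: 23 nL, 24 h, 37 °C. Detection: luciferase reagent, luminescence at 12 min RT; decreased signal taken as cytotoxic.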
# GLP1R inv ag: qHTS of GLP-1 Receptor Inverse Agonists (Inhibition Mode). HEK293 GLP-1R CRE-luciferase, luminescence, 24 h; GLP-1R form is constitutively active. Potency, µM (highest dose often 38.3 µM), for the others: top-dose activity change, negative = inhibition, hits mostly inhibitors. actives 1.6% (n = 410,000). AID 624417, 2012; further: on the % scale 0 is the no-effect control and ±100 the full control effect; nearly all actives have a fitted effect of over 55% in size
# Target sequence (P43220 whole entry, looked up): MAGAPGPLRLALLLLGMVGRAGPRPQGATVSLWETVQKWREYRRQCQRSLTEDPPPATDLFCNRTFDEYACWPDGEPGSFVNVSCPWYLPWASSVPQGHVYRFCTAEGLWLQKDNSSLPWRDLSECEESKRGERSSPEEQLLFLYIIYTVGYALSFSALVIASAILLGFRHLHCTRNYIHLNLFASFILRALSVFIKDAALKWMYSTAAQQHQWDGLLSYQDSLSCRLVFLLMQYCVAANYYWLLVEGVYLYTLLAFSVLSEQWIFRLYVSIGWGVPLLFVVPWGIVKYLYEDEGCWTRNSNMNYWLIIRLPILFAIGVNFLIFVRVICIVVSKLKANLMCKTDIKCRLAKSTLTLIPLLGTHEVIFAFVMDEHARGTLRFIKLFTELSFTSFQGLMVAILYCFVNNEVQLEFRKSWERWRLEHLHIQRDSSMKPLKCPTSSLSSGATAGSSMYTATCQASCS
#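 Constitutively active GLP-1R drives a cAMP-responsive luciferase in stably transfected HEK293 cells; test compounds are added after overnight (12 h) attachment and left 24 hr, and signal loss in luminescence marks inhibition.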
# GLP-1R agonist: qHTS of GLP-1 Receptor Agonists | actives 0.007% (n = 380,000) | Glucagon-like peptide 1 receptor (Homo sapiens), P43220 | Potency, µM (highest dose often 45.6 µM), for the others: at the top dose activation, actives largely listed as activators | HEK293 GLP-1R CRE-luciferase, luminescence, 4-6 h; cells express a hypersensitive GLP-1R form | AID 624172, 2012; further: % of control where 0% means no effect
# BRCA1 expr up: qHTS Assay to Identify Small Molecule Activators of BRCA1 Expression; MCF7-BRCA1-FFLuc reporter, luminescence, 48 h; response scale: scaled: vehicle 0%, 10 µM genistein 100%; Potency, µM (series often up to 46.1 µM), inactives show at the top dose activation, actives largely listed as activators; actives 1.1% (n = 380,000); AID 624202, 2012; further: nearly all actives have a fitted effect of over 80% in size
#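 Activators of BRCA1 expression were detected as increased firefly luciferase luminescence in engineered MCF7 cells after 48 h compound incubation. Signals were scaled to genistein 10 microM as full activation.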
# Integrin act MD: qHTS for Activators of Integrin-Mediated Alleviation for Muscular Dystrophy. alpha7betagal myoblasts, beta-gal FDG fluorescence, 48 h. Potency, µM (top dose mostly 38.3 µM), for inactives: at the highest dose activation, usual class: activators. actives 0.064% (n = 350,000). AID 624291, 2012;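 further: 100% = response of the positive control SU9516; nearly all actives have a fitted effect of over 60% in size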
#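 alpha7betagal+/- myoblasts (passage 13, 250/well) treated 48 h at 37C with compounds at 1:260 dilution of DMSO stock. Lysed, then beta-galactosidase activity read as FDG fluorescence (ex 480/em 540) after 30 min, with pre-read for autofluorescence.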
# Starred values were filed as active, the others as inactive; ? = inconclusive; nt = no result shown. In the library only some 2.7% were active in any assay of this set; here they are far more common. The call rests on the fitted dose curve; in most records, active means well fitted curve in the direction sought with a large enough effect; inconclusive means small, poorly fitted or top-dose-only effect, or another doubt; inactive means no such curve, though single readings can be large; an effect the other way counts as inactive or inconclusive. Potency means the concentration at half of the fitted maximal effect.
SMILES,GLP1R cytotox,GLP1R inv ag,GLP-1R agonist,BRCA1 expr up,Integrin act MD
COc1ccc(NC(=O)Nc2cccc(OC)c2)cc1,-15%,-3%,6%,11µM*,17%
Cc1cccc(C)c1NC(=O)C(=O)NCC(c1cccnc1)N1CCc2ccccc21 (configuration not stated),3%,-6%,nt,nt,nt
Cc1ccc(C)c(N2CCN(C(=O)c3cn(CC(C)C)c(=O)c4c3c3ccccc3n4C)CC2)c1,-12%,8%,nt,nt,nt
CC(C)(C)c1ccc(-c2nc(C#N)c(NCc3ccncc3)o2)cc1,?,1%,11%,11µM*,-41%
CC(NCC(O)COC1CCC(C(C)(C)C)CC1)c1ccccc1 (configuration not stated),?,10µM*,3%,-79%,-74%
Cc1ccc(C)c(N2CCN(C(=S)Nc3ccc4nc(N5CCOCC5)cc(C)c4c3)CC2)c1,10%,?,-1%,-18%,15%
O=C(CN1CCN(c2ccc(Cl)cc2)CC1)Nc1ccc(F)cc1,5%,?,0%,3%,12%
COc1ccc(NC(=O)CSc2nc(-c3cccs3)cc(C(F)(F)F)n2)cc1OC,0%,-7%,nt,nt,nt
Cc1cccc(NC(=O)C(=O)NCC(c2ccc3c(c2)OCO3)N2CCOCC2)c1C (configuration not stated),13%,-28%,nt,nt,nt
Cc1cc(C)nc(NC(=O)/C=C/c2cccs2)c1,3%,?,-2%,76%,35%
CCOC(=O)c1cc(C(=O)Nc2ccc(C)c(F)c2)nn1C,1%,-4%,-1%,10µM*,-17%
CC(C)CCN(C(=O)c1csnn1)C(C(=O)NC1CCCCC1)c1ccc(F)cc1 (configuration not stated),-4%,10µM*,38%,-29%,0%
COc1ccc(-n2cc(CN3CCCC3)c(-c3cccc(F)c3)n2)cc1,?,?,15%,-3%,-40%
CSc1ccccc1OCc1cc(C(=O)N(C)Cc2nonc2C)no1,6%,?,12%,11µM*,16%
O=C(CCc1ccccc1)n1nc(-c2ccco2)nc1SCc1ccccc1,3%,1%,-2%,10µM*,27%
CCOC(=O)c1cnc2ccc(OCC)cc2c1Nc1ccc(OCc2ccccc2Cl)cc1,8%,?,nt,nt,nt
COc1cccc(-c2cnc3c(NC=O)cc(-c4ccc(OC)cc4OC)cn23)c1,-37%,0.79µM*,?,-65%,nt
COc1cccc(C#Cc2c(C=O)n(C)c3ccccc23)c1,51%,10µM*,-6%,-16%,-11%
COc1cccc(C(=O)COC(=O)c2cccs2)c1,1%,32%,-4%,?,2%
COc1ccccc1C(=O)COC(=O)c1ccccc1O,-2%,-17%,12%,-30%,6%
COCCc1nn2c(=O)cc(COC(=O)c3ccccc3C)nc2s1,6%,18%,nt,nt,nt
O=C(Cc1ccc(OCCc2ccccc2)cc1)NO,nt,nt,nt,32%,nt
O=C1CC(c2nc3ccccc3n2CCCCOc2ccccc2)CN1c1ccccc1Cl (configuration not stated),-17%,10µM*,nt,nt,nt
CCOc1ccccc1NC(=O)c1nnn(-c2ccc3c(c2)OCCO3)c1N,-8%,2.5µM*,7%,21%,8%
Cc1cc(C(=O)COC(=O)Cc2n[nH]c(=O)c3ccccc23)c(C)n1-c1cccc(C(F)(F)F)c1,-20%,7.1µM*,-1%,-27%,-23%
SMILES,GLP1R cytotox,GLP1R inv ag,GLP-1R agonist,BRCA1 expr up,Integrin act MD
Cc1cc(S(=O)(=O)N2CCN(CC(=O)N(C)Cc3ccccc3)CC2)ccc1Br,1%,8.9µM*,5%,-28%,-16%
Cc1ccc(C(=O)NCC(=O)OCc2cc(=O)n3ccsc3n2)cc1,0%,8%,nt,-3%,nt
Cc1cc(Br)ccc1NC(=O)CN(C)C(=O)C1CCN(c2ncnc3sc(C)c(C)c23)CC1,-31%,3.2µM*,-17%,-82%,-13%
C/C(=N/NC(=O)c1cccs1)c1ccco1,-11%,5%,1%,13µM*,9%
CCOC(=O)N1CCC(N(CCN(C)C)C(=S)Nc2cccc(SC)c2)CC1,1%,5.6µM*,5%,0%,-2%
COc1ccc(NC(=O)CN(c2cc(C)cc(C)c2)S(=O)(=O)c2c(C)noc2C)cc1Cl,-4%,?,-2%,-59%,nt
CCC(C(=O)Nc1ccc(F)cc1F)n1nc(-c2ccccc2)c2c(c1=O)CCCC2 (configuration not stated),-4%,?,nt,-18%,nt
CCOC(=O)CNC(=O)c1sc(NC(=O)c2cccc(F)c2)nc1C,9%,10%,0%,8.9µM*,-2%
O=C(O)c1ccccc1NC(c1ccccc1)c1ccc(Cl)cc1 (configuration not stated),-11%,11µM*,5%,-11%,1%
Cc1cc([N+](=O)[O-])cc2c1NC(=O)C2(O)N1CCCC(C)C1 (configuration not stated),?,-4%,12%,-14%,28%
CCCC1CC(C)(c2csc(Nc3ccc(OCC)cc3)n2)OC1=O (configuration not stated),-18%,11µM*,11%,-47%,3%
Cc1cc(OCC(=O)N(C)Cc2ccccc2)ccc1Cl,9%,?,3%,?,24%
O=C(CN(c1ccccc1Cl)S(=O)(=O)c1ccccc1)NCc1ccccc1,10%,-28%,12%,-14%,15%
O=C(NC1=NCCS1)c1ccc(Br)s1,1%,1%,3%,3.2µM*,7%
C/C(=N\NC(=O)C(C)n1nc(C)c([N+](=O)[O-])c1C)c1ccccc1O (configuration not stated),3.2µM*,?,1%,-94%,-10%
Nc1nc(NCCO)nc(NC2CCCCC2)c1[N+](=O)[O-],-10%,96%,?,-19%,0%
O=C(NC(=S)Nc1ccc(-c2ccccc2)cc1)c1ccccc1,?,?,2%,62%,-40%
CC(=O)Nc1ccc(NC(=O)c2ccc(COc3ccccc3)cc2)cc1,4%,15%,4%,39%,0%
CC(=O)c1ccc(NC(=O)C2CCN(S(=O)(=O)c3cccs3)CC2)cc1,3%,0%,25%,8.9µM*,-25%
Cc1cccnc1NC(=O)c1ccc(OCC2CCCO2)cc1 (configuration not stated),-3%,1%,13%,40%,20%
CC1=C(C(=O)Nc2ccccc2C)C(c2cccnc2)n2nc(SCc3ccccc3F)nc2N1 (configuration not stated),3%,14%,0%,-1%,nt
S=C(NCc1ccccc1)NCc1ccc(Cl)cc1,?,?,-6%,5%,-10%
CCCOc1ccc2cc(-c3ccccn3)c(=O)oc2c1,41%,2.8µM*,-3%,-75%,17%
c1ccc(-c2csc3ncnc(N4CCOCC4)c23)cc1,0%,0%,8%,-19%,3%
